Assay results from PubChem BioAssay (NCI).
The panel holds about 83,000 compounds, 20% with a hit somewhere; the sample as a whole holds those more often.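 48-hour exposure, single concentration, 96-well plates; percent growth endpoint where 0 means no net growth. Active: below 10.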 Unmarked numbers belong to inactive results. Calls of active or inactive are those of the source.

tested on: M14 melanoma; experiment: NCI-60 one-dose screen, 48 h (100 = growth as untreated, 0 = no growth, -100 = all killed); details: 10 µM unless noted

**Q.** With `Cc1nc2sc(C(=O)Nc3cccc(Cl)c3C)c(N)c2cc1C(=O)/C=C/c1ccccc1` as the compound, how does the growth read?
**A.** -15.9% (active)

**Q.** How did the growth turn out when `CN1CCN(Cc2ccc(NC(=O)c3cncc(C#Cc4cnc(N)cc4C#N)c3)cc2C(F)(F)F)CC1` was run?
**A.** -23.1% (active)

**Q.** For `c1cc(OCCN2CCCC2)ccc1CNc1ccc2nc(CCC3CCCCC3)[nH]c2c1`, which growth is on record?
**A.** -86.9% (active)

**Q.** Which growth does the source give for `CCN(CC)CCOc1ccc2c(-c3ccccc3)c(-c3ccc(OC)cc3)c(=O)oc2c1` here?
**A.** -7.02% (active)

**Q.** Which growth does the source give for `O=C1/C(=C/c2c[nH]c(=O)[nH]c2=O)SC(=S)N1Cc1ccccc1` here?
**A.** 98.8%

**Q.** How did the growth turn out when `CCN(CC)CCCNc1cc(OC)c(OC)c2cccnc12` was run?
**A.** 48%

**Q.** How did the growth turn out when `COc1cc(Cc2cc(OC)c(O)c(OC)c2)cc(OC)c1O` was run?
**A.** 75.3%

**Q.** With `CSc1ccc(N2C(=N)C(=S)N(c3ccc(C)cc3)C2=O)cc1` as the compound, how does the growth read?
**A.** 86.1%

**Q.** How did the growth turn out when `CCOC(=O)/C(=C(/C)NCC(C)C)c1cc(O)c(O)c2c(C)cc(=O)[nH]c12` was run?
**A.** 53.3%

**Q.** How did the growth turn out when `C/C(=C(\c1ccc(OCCN2CCCCCC2)cc1)c1ccc(OC(=O)c2ccccc2)cc1)c1ccc(Cl)cc1` was run?
**A.** 0.53% (active)

**Q.** `COCCn1cc(-c2csc(-c3c[nH]c4ccc(F)cc34)n2)c2cccnc21` was tested. Which growth did it give?
**A.** 13.2%

**Q.** Which growth does the source give for `Cc1ccc2cnc(N)c(C#Cc3cc(C(=O)Nc4ccc(CN5CCN(C)CC5)c(C(F)(F)F)c4)cnc3C)c2c1` here?
**A.** -90.3% (active)

**Q.** Which growth does the source give for `O=C(NNc1nc2cc(F)ccc2n2c(CN3CCOCC3)ccc12)c1ccccc1` here?
**A.** -15.6% (active)

**Q.** With `COc1ccc(-c2nc(SCC(=O)Nc3nc4ccc(C)cc4s3)[nH]c(=O)c2C#N)cc1OC` as the compound, how does the growth read?
**A.** 91.3%

**Q.** How did the growth turn out when `CCOC(=O)c1ccc[nH]1` was run?
**A.** 96.2%

**Q.** Which growth does the source give for `COc1cc(Cc2cc(-c3ccccc3)nn(Cc3ccccc3)c2=O)cc(OC)c1OC` here?
**A.** 44.1%

**Q.** `O=C(Nc1ccc(Nc2ccncc2)cc1)c1ccc(Nc2ccnc3ccc([N+](=O)[O-])cc23)cc1` was tested. Which growth did it give?
**A.** 108%

**Q.** For `C[C@H]1[C@H](C)CC[C@]2(C(=O)NCCNCCN)CC[C@]3(C)C(=CC[C@@H]4[C@@]5(C)CCC(=O)C(C)(C)[C@@H]5CC[C@]43C)[C@H]12`, which growth is on record?
**A.** 40.9%

**Q.** For `COc1ccc(C/C(C)=C(\c2ccc(Cl)cc2)c2ccc(OCCN3CCCC3)cc2)cc1`, which growth is on record?
**A.** 62.9%

**Q.** With `CCOc1ccc(NC(=O)Nc2ccc(OCC)cc2)cc1` as the compound, how does the growth read?
**A.** 109%

**Q.** How did the growth turn out when `Cc1ccc(NC(=O)c2cc3ccccc3cc2O)c(C)c1` was run?
**A.** 86.9%

**Q.** Which growth does the source give for `COC(=O)c1c2c(c[n+]([O-])c1C)C(=O)C=C(NCc1ccccc1)C2=O` here?
**A.** -92.2% (active)

**Q.** For `C=C1C(=O)O[C@H]2[C@H]1CC/C(CNC(=O)Cc1c[nH]c3ccccc13)=C\CC[C@@]1(C)O[C@@H]21`, which growth is on record?
**A.** 3.28% (active)

**Q.** With `C#CCOc1ccc2nc(CCl)c(Cl)c(Nc3cccc(C(F)(F)F)c3)c2c1` as the compound, how does the growth read?
**A.** 81.4%

**Q.** For `O=C1/C(=C/c2cccc(Br)c2)COc2ccc(O)cc21`, which growth is on record?
**A.** 76.5%

**Q.** How did the growth turn out when `CCN(CC)CCOc1ccc(/C(=C(\C)Cc2ccc(OC)cc2)c2ccc(OC(=O)NCc3ccccc3)cc2)cc1` was run?
**A.** -61.5% (active)

**Q.** `O=C(CCCCCCCC(=O)N1CCCCC1)N1CCCCC1` was tested. Which growth did it give?
**A.** 102%

**Q.** For `Cc1ccc(-c2nc(SCC(=O)N3CCN(c4cc5c(cc4F)c(=O)c(C(=O)O)cn5C4CC4)CC3)nc(Cl)c2C#N)cc1`, which growth is on record?
**A.** 99%

**Q.** For `CSc1ccc2c3c(n(C[C@H](O)CO)c(=O)c2c1)-c1ccccc1C3=O`, which growth is on record?
**A.** 52.2%

**Q.** How did the growth turn out when `Cc1cn(C)cn1` was run?
**A.** 103%

**Q.** How did the growth turn out when `C#Cc1cccc(Nc2ncnc3cc(NC(=O)CCl)ccc23)c1` was run?
**A.** -87.4% (active)

**Q.** For `O=S(=O)(NCCNc1nccc(-c2c(-c3ccc(F)c(O)c3)nc3sccn23)n1)c1ccc(Cl)cc1`, which growth is on record?
**A.** 27.5%

**Q.** For `COc1ccc(C(O)c2cc3c(N)c(C(=O)Nc4cccc5ccccc45)sc3nc2C)cc1` (stereo not given), which growth is on record?
**A.** 15%

**Q.** How did the growth turn out when `O=C(Nc1cc(Cl)ccc1O)c1ccccc1Nc1ccnc(C(F)(F)F)c1` was run?
**A.** 36%

**Q.** For `COc1ccc(/C=C2\c3cc(OC)c(OC)c(OC)c3CC[C@@H]2O)cc1F`, which growth is on record?
**A.** 5.42% (active)

**Q.** Which growth does the source give for `CCN(CC)C(=O)C1=C(C)NC(=O)NC1c1ccc2c(c1)OCO2` (stereo not given) here?
**A.** 104%

**Q.** `COc1ccc(C=Nc2c(C(=O)Nc3cccc(Cl)c3C)sc3nc(C)c(C(=O)/C=C/c4ccc(OC)cc4)cc23)cc1` was tested. Which growth did it give?
**A.** -3.16% (active)

**Q.** With `CC(C)(C)c1ccc(S(=O)(=O)Oc2ccc(-c3sc4cc(OS(=O)(=O)c5ccc(C(C)(C)C)cc5)ccc4c3C(=O)c3ccc(OCCN4CCCCC4)cc3)cc2)cc1` as the compound, how does the growth read?
**A.** 99.2%

**Q.** For `COc1cc(/C=C/c2cc(/C=C/c3ccc(O)c(OC)c3)n(C(=O)Nc3ccc(Cl)cc3)n2)ccc1O`, which growth is on record?
**A.** 4.04% (active)

**Q.** For `O=c1cc(CP(=O)(O)O)c2cc(O)c(-c3ccccc3)cc2o1`, which growth is on record?
**A.** 97.6%
